Measured values published in the supplement of paper PMC6555819.

Legend:
Test in all cases: PBM binding z-score (relative to random genomic background probes); higher = stronger binding; sequences stand for … in GC…GCGATTGACAGCGTAGAATGAAGG
[1] = system: PPARg:RXRa DBDmut IVT, anti-RXR (DBD mutation: RXRa K156A/R161A, NR concentration 270 nM, RXRa partner concentration 90 nM)
Summary of the method: (§1)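 Scanned fluorescence from custom Agilent 4×180K protein-binding microarrays was regression-normalized. Binding z-scores use random background probes as reference. Ligand-free nuclear receptor dimers were incubated on the arrays for 1 h and detected with antibodies against each partner (one per run).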

[2] = system: PPARg:RXRa IVT, anti-PPARg (NR concentration 270 nM, RXRa partner concentration 90 nM)
Summary of the method: as §1

[3] = system: PPARg DBDmut:RXRa IVT, anti-PPARg (DBD mutation: PPARg1 K132A/R137A, NR concentration 270 nM, RXRa partner concentration 90 nM)
Summary of the method: as §1

[4] = system: PPARg DBDmut IVT, anti-PPARg (DBD mutation: PPARg1 K132A/R137A, NR concentration 270 nM)
Summary of the method: as §1

[5] = system: PPARg homodimer (NR concentration 180 nM)
Summary of the method: as §1

[6] = system: PXR:RXRa (NR concentration 270 nM, RXRa partner concentration 90 nM)
Summary of the method: as §1

[7] = system: PXR homodimer (NR concentration 270 nM)
Summary of the method: as §1

[8] = system: RARa:RXR (NR concentration 270 nM, RXRa partner concentration 90 nM)
Summary of the method: as §1

[9] = system: RARa homodimer (NR concentration 270 nM)
Summary of the method: as §1

[10] = system: RARb:RXRa (NR concentration 270 nM, RXRa partner concentration 90 nM)
Summary of the method: as §1

Sequence	PBM binding z-score [1]	PBM binding z-score [2]	PBM binding z-score [3]	PBM binding z-score [4]	PBM binding z-score [5]	PBM binding z-score [6]	PBM binding z-score [7]	PBM binding z-score [8]	PBM binding z-score [9]	PBM binding z-score [10]
TCGAGTAGGCTAGTCGGGGCATTCAGCCAACATA	0.821	0.0917	-1.43	-1.24	-0.694	-0.462	-0.889	-0.446	-1.18	-0.223
CCTAGCAGGCCAATCTTGGTCACTCAAGGCTTGA	1.37	0.831	-0.756	-1.03	-0.618	-0.565	-0.712	-0.332	-1.07	0.275
CGTCCAAGGTCAGAGAGGTCAGTGCATGCCGAGT	3.03	3.39	-0.458	-1.04	4.89	5.91	11.5	5.08	1.45	5.17
GGAACGAGGGCATTCGAGTTGATATCATGGCGAT	2.99	2.26	-0.118	-0.698	0.277	3.8	1.54	0.922	-0.657	1.78
CCGCCTGGGGCATAAGGTTACCATAAGCCAGCCC	-0.446	-0.147	-2.09	-2.48	0.35	0.37	-0.511	1.52	-0.89	1.68
TCTGCTAGGTCAACGATGGTCAGCTGATCTGCTA	3.61	4.29	-0.0935	1.17	0.984	1.58	-0.669	2.3	-0.39	4.03
TTACCAAGGTGAGCTGAGGTCGTTGTTCCAACTC	1.27	2.01	-0.911	-0.688	-0.161	5	0.345	2.16	-0.978	1.79
CCTAGCAGGCCAGGGTGACTCAAGCATTTCGCTT	0.555	0.0938	-1.83	-1.19	-0.646	-0.537	-0.777	-0.0885	-0.299	0.148
AGTCAAAGTTCAGTACGAGGTAACGTAAAGCACG	-0.11	1.83	0.68	0.981	1.69	3.02	1.72	2.35	1.06	4.11
TCTATGAGTTGATTAGGGCAACCGAAACAGCGGA	1.35	1.19	-0.00987	-0.582	-0.0125	0.279	-0.195	0.487	-0.0986	0.711
ATATGTAGGTTATCGGGCCATTCAGTTTGCGCAT	7.31	6.82	2.32	3.56	1.89	0.605	1.06	0.558	1.09	1.08
CAAACTAGGTCGAGAGGTCAAAGTCCGCTTCCCG	5.89	6.2	0.871	-0.159	2.68	5.25	1.9	5.44	1.21	4.24
ATATGTAGGTTACATCCGGGTCATACAGGCTATG	7.27	7.54	4.07	3.35	3.84	3.46	1.19	4.26	0.627	2.41
TCATATAGGTAAAGGAGAAAGTCGAACGATATGA	3.55	2.2	1.76	0.854	0.0719	0.215	-0.235	0.407	0.331	0.251
TCTAGTTGGTCAAAGGTCCCACACTCGAAATGCG	2.94	3.27	0.799	1.15	1.16	0.98	-0.0577	1.49	1.06	1.67
TCTTGTAGATCAATAGAGGTTACGAAAGTGCGCT	1.83	1.63	0.944	0.638	0.416	3.21	0.389	2.22	0.489	1.24
CGAACTAGGTCATCCAGGACAGTGATTACATTGA	8.17	8.1	1.9	1.24	1.15	1.95	1.25	2.17	0.703	3.98
TCTTGTAGATCAGCTGGTTAAGAAAGCTGGCCAA	1.46	-0.0157	-0.253	-0.0877	-0.903	0.0917	-0.51	0.0228	-0.485	-0.526
CTAACTAGGTCAAGAGGTCAAAGTCCGCTTCCCG	8.74	8.7	3.27	2.76	5.39	6.07	2.21	7.15	1.67	5.5
CCTACTGGGCCATCAGGTCATTTATATCAACGTT	3.78	5.03	0.0191	0.266	1.09	1.59	0.478	2.06	0.492	1.75
TTACCAAGGTGAAAGCTCGTTGATGCACGCCTTG	1.69	2.4	0.152	-0.364	-0.529	-0.393	-1	0.109	-0.866	1.3
CCGACTAGGGCAAGGTTACCATAACGCACAGCCA	4.54	4.32	-0.62	-0.559	1.27	0.169	-0.069	0.801	0.218	1.91
ACTAGCAGGCCACGGGTCACTCAAGATTAGTCCG	1.77	3.02	0.251	-0.351	0.555	1.52	-0.598	2.05	-0.386	2.17
CCTTACGGGTCACTGCAGGTTATAGCATCGGAGT	3.51	3.76	-0.541	-0.0144	1.95	4.74	0.0878	4.05	0.239	3.97
CCAGACAGGTGAAAGGTAATTCAGTCTGGTACGC	2.07	2.63	-0.0152	-0.567	1.43	0.676	-0.138	1.49	0.566	0.958

Sequence	PBM binding z-score [1]	PBM binding z-score [2]	PBM binding z-score [3]	PBM binding z-score [4]	PBM binding z-score [5]	PBM binding z-score [6]	PBM binding z-score [7]	PBM binding z-score [8]	PBM binding z-score [9]	PBM binding z-score [10]
AGAATGAGGTTATACGTAGATCAGGGAGGAAAGT	3.75	1.91	1.26	0.799	0.811	1.18	0.618	1.66	0.507	1.47
GATACAGGGTCAGCTAGAGGCCAGATTATGGAAA	0.866	2.23	0.547	-0.0092	1.91	3.24	-0.0885	4.03	0.518	4.12
CCGAATGGGGCAGAAAGGTTACCATACCATCCGG	0.269	1	-1.13	-0.938	0.818	1.11	0.134	1.8	-0.0696	1.89
ACAGACAGGTGATGAAGGAAACTCAGGCTATCAT	-0.00583	0.186	0.678	0.42	0.36	-0.196	0.0696	0.162	0.228	0.275
ATATGTAGGTTAGCTGGGGTCACTCAGACTAGGC	6.74	6.02	1.28	0.639	2.37	5.85	2.05	5.16	0.798	3.22
GCTAGCAGGCCCTTTGGGTCACTCAATGACGGGC	-0.306	0.697	-0.724	-0.795	-0.401	-0.203	-0.555	0.51	-0.612	0.879
CCTTACGGGTCACTGACAGGTGATAGCATTTGGA	3.73	3.99	0.64	-0.737	2.47	4.3	0.473	5.06	0.945	4.15
ATCTCTAGGTAAAGATAGTTCCGTGAATGCAAAT	1.2	1.52	1.55	0.949	0.486	-0.0332	0.339	0.23	0.96	-0.0284
CTCGAAAGGTCGGCTGAGGTGAGTATACGGATAA	-0.0166	1	-0.0144	-0.891	1.16	4.09	-0.42	3.02	-0.275	3.56
TCTTGTAGATCAACGGGAGGTTAAGAAAGATCGA	2.28	0.974	0.226	-0.0514	0.14	0.94	0.02	1.14	0.281	0.648
GGAACGAGGGCAAGTAGATAGCAGAGTTTGATGG	3.61	2.59	-0.498	-0.505	-0.0596	0.344	0.589	0.247	-0.258	2.46
TCATGTAGATCAAGCAGGTTAAGAAAGCCTGAGT	2.01	0.466	0.49	0.274	0.552	0.746	0.293	0.72	-0.363	-0.0113
GGAACGAGTGCAAAGTTGATAGCATCTGTCGACG	-0.204	0.102	-0.12	0.22	-0.16	0.715	0.211	0.728	-0.6	0.396
TCGAGTAGGTTACCAACGGGGCATTCAGCTTTCT	3.15	2.64	-0.246	0.0471	-0.456	-0.0163	-0.774	0.402	-1.51	0.936
ATCCCTAGGTAAGACTCAGTTCAGTGAAGAACGC	0.0897	-0.242	-0.265	0.674	0.578	1.06	1.32	0.256	0.532	0.244
GATGCAGGGTCAGCTAGAGGCCAGAGTATGGAAA	0.505	1.63	-0.437	-1.46	2.73	3.3	-0.237	4.56	0.285	4.1
CATACAGGGTCAGCTAGGCCAGAGTAGGGACGGC	1.4	2.5	0.615	1.03	1.25	1.89	-0.17	2.74	0.0717	4.31
CGTCCAAGGTCAGCATGTCAGTGAAAGCGACGTG	2.52	2.35	-0.0905	-0.674	2.58	2.41	0.102	3.01	0.765	4.93
ATCTCTAGGTAACAAGTTCATTGAAAGAGAGGAC	3.39	3.28	1.38	1.78	1.57	3.71	5.1	2.06	1.52	1.89
CAAACTAGGTCACATAGGTCAAAGTCCGTGCGTA	8.33	8.57	3	4.3	4.12	5.04	4	5.51	2.09	4.7
ATATGTAGGTTAGCTGGGGACATTCAGACTAGGC	6.96	6.07	2.18	1.88	1.9	2.92	0.356	1.71	1.2	1.22
AGAACGGGGGCACGCTGAGTTGATAGCAGAGTAG	4.63	6.15	9.13	9.69	2.35	3.72	1.03	2.98	0.451	3.1
TCTAGTTGGTCAAAGGTGACACACTCGAAATGCG	3.81	4.76	1.03	1.64	2.13	2.14	0.548	2.88	1.33	2.38
CGACCAAGGTCAGAGAGGTCAGTGAATGCCGAGT	2.95	3.5	0.125	-0.614	5.33	6.21	12.7	5.78	2.47	5.18
